Records with an inconclusive call do not appear. Where a call stands in place of a potency, no number is given. Active and inactive are the calls of the source. Unless noted, calls come from the whole dose curve; as a rule, active = well fitted curve in the direction sought with a large enough effect in the repeat runs; inconclusive = weak or mixed curves; inactive = no such curve, though single readings can be large; an effect the other way counts as inactive or inconclusive.
What was measured:
[1] = qHTS assay for small molecule agonists of the p53 signaling pathway (AID 651631; calls by dose curve; note: nearly all actives have a fitted effect of over 15% in size)
Method in brief: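 Testing took place in human colorectal HCT-116 cells with stable p53RE-driven beta-lactamase. After 16 h of compound exposure at 37 °C, a FRET substrate was added and fluorescence recorded 2 h later.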

[2] = qHTS assay for small molecules that induce genotoxicity in human embryonic kidney cells expressing luciferase-tagged ATAD5 (AID 651632); note: nearly all actives have a fitted effect of over 15% in size
Method in brief: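 Reporter cells (HEK293T) express luciferase-tagged ATAD5, a protein that accumulates after DNA damage. Treat 16 hr at 37C/5% CO2, add Amplite, wait 30 min at RT, and read luminescence.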

[3] = qHTS assay for small molecule agonists of the p53 signaling pathway - cell viability (AID 651633; calls by dose curve; note: nearly all actives have a fitted effect of over 30% in size)
Method in brief: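 p53RE-bla cells, seeded at 4,000 per well and rested 5 h at 37 C/5% CO2, received compounds in DMSO for 16 h at 37 C. CellTiter-Glo was then added, and luminescence was read after 30 min at room temperature to gauge cytotoxicity.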

[4] = qHTS assay for small molecules that induce genotoxicity in human embryonic kidney cells expressing luciferase-tagged ATAD5 - cell viability (AID 651634; calls by dose curve; note: nearly all actives have a fitted effect of over 25% in size)
Method in brief: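 Seeding of 2,000 HEK293T ATAD5-luciferase cells per well preceded pin-tool compound transfer. Plates sat 15.5 hr at 37C under 5% CO2, then fluorescence was read after 30 min with CellTiter-Fluor.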

[5] = qHTS assay for small molecule disruptors of the mitochondrial membrane potential - cell viability (AID 720634; calls by dose curve;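 note: human HepG2 liver cancer cells; nearly all actives have a fitted effect of over 20% in size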)
Method in brief: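 Measuring cytotoxicity alongside mitochondrial potential, the screen quantified ATP by luminescence in HepG2 cells after 1 hr compound incubation and a 30 min room-temperature CellTiter-Glo step.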

[6] = qHTS assay for small molecule disruptors of the mitochondrial membrane potential (AID 720635); note: potency is the fitted concentration of half-maximal effect
Method in brief: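 HepG2 cells (2,000/well) attached overnight at 37C, then took compound for 1 hr at 37C, 5% CO2. Mito-MPS dye was added for 30 min; fluorescence was read at 490/535 nm (monomers) and 540/590 nm (aggregates).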

[7] = qHTS assay to test for compound auto fluorescence at 590 nm (red) in HepG2 cells (AID 720674)
Method in brief: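 Intrinsic compound fluorescence in the red window (Ex/Em 540/590 nm) is measured in attached HepG2 cells exposed for 1 hr, DMSO vehicle as baseline, benchmarked to Rose Bengal sodium.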

[8] = qHTS assay to test for compound auto fluorescence at 535 nm (green) in HepG2 cells (AID 720675)
[9] = qHTS assay to test for compound auto fluorescence at 460 nm (blue) in HEK293 cells (AID 720678)
Method in brief: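 Cells were seeded and left to adhere for 4-5 hr at 37C. Compounds were then pin-transferred. After an overnight incubation at 37C under 5% CO2, intrinsic fluorescence at 405/460 nm was measured and referenced to triamterene.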

[10] = qHTS assay to test for compound auto fluorescence at 590 nm (red) in HEK293 cells (AID 720679)
Method in brief: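 Each well held 2,000 HEK293 cells in medium containing 10% dialyzed FBS. Following 4-5 hr attachment at 37C, 23 nL test compound or DMSO was added; plates sat overnight, and red fluorescence (540/590nm) was recorded.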

[11] = qHTS assay to test for compound auto fluorescence at 535 nm (green) in HEK293 cells (AID 720680)
[12] = qHTS assay to test for compound auto fluorescence at 460 nm (blue) in HEK293 cell free culture (AID 720681)
Method in brief: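 Test compounds were pinned into cell-free culture medium (DMEM with 10% FBS) and fluorescence was read directly at Ex/Em 405/460 nm. Signals were expressed as fluorescence equivalents of triamterene, with DMSO vehicle as control.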

[13] = qHTS assay to test for compound auto fluorescence at 535 nm (green) in HEK293 cell free culture (AID 720682)
Method in brief: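 DMEM + 10% FBS, cell-free; cpd or DMSO pinned in; Ex485/Em535 read; output as fluorescein-equivalent signal.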

[14] = qHTS assay to test for compound auto fluorescence at 590 nm (red) in HEK293 cell free culture (AID 720683)
Method in brief: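 Tox21 10K library compounds were pinned into cell-free DMEM with 10% FBS and fluorescence was read at excitation 540 nm. Activity is expressed as Rose Bengal sodium equivalency.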

[15] = qHTS assay to test for compound auto fluorescence at 590 nm (red) in HepG2 cell free culture (AID 720684)
Method in brief: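 Red fluorescence (540 nm excitation, 590 nm emission) was measured after compound transfer into cell-free MEM supplemented with 10% FBS. Values are equivalencies against Rose Bengal sodium.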

[16] = qHTS assay to test for compound auto fluorescence at 460 nm (blue) in HepG2 cell free culture (AID 720685)
Method in brief: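 Compound (23 nL) or DMSO pinned into cell-free MEM with 10% FBS; blue fluorescence read at 405/460 nm excitation/emission, expressed as auto-fluorescence equivalency to triamterene.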

[17] = qHTS assay to test for compound auto fluorescence at 535 nm (green) in HepG2 cell free culture (AID 720686)
[18] = qHTS assay to test for compound auto fluorescence at 460 nm (blue) in HepG2 cells (AID 720687)
Method in brief: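 Cells (2,000/well in MEM with 10% FBS) attached overnight at 37 C, then were exposed to compound or DMSO for 1 hr at 37 C, 5% CO2. Fluorescence read at Ex/Em 405/460 nm, expressed as triamterene-equivalent signal.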

[19] = target: Glucocorticoid receptor (Homo sapiens) (UniProt P04150); experiment: qHTS assay to identify small molecule agonists of the glucocorticoid receptor (GR) signaling pathway (AID 720691; active = well fitted activation curve with a large enough effect in the signal ratio in the repeat runs, not every such curve was filed as active; the % refers to the signal ratio; note: potency is the fitted concentration of half-maximal effect); details: GR-bla HeLa, beta-lactamase reporter ratio, 18 h; activation: at 62.4 µM (top of the series)
Method in brief: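 Reporter read-out: fluorescence intensity following 2 h room-temperature LiveBLAzer B/G FRET substrate loading. Prior step: GR-bla HeLa cells held 4 h, then treated 18 h at 37 C.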

[20] = target: Glucocorticoid receptor (Homo sapiens) (UniProt P04150); experiment: qHTS assay to identify small molecule antagonists of the glucocorticoid receptor (GR) signaling pathway (AID 720692; active = well fitted inhibition curve with a large enough effect in the signal ratio in the repeat runs, not every such curve was filed as active; the % refers to the signal ratio)
Method in brief: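 Dexamethasone (5 nM final) stimulated a stably integrated GRE-beta-lactamase reporter in HeLa cells during 18 h co-incubation with compounds; signal was quantified as fluorescence intensity of B/G FRET substrate after 2 h.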

Sequence of Glucocorticoid receptor (Homo sapiens) (P04150 whole entry, looked up): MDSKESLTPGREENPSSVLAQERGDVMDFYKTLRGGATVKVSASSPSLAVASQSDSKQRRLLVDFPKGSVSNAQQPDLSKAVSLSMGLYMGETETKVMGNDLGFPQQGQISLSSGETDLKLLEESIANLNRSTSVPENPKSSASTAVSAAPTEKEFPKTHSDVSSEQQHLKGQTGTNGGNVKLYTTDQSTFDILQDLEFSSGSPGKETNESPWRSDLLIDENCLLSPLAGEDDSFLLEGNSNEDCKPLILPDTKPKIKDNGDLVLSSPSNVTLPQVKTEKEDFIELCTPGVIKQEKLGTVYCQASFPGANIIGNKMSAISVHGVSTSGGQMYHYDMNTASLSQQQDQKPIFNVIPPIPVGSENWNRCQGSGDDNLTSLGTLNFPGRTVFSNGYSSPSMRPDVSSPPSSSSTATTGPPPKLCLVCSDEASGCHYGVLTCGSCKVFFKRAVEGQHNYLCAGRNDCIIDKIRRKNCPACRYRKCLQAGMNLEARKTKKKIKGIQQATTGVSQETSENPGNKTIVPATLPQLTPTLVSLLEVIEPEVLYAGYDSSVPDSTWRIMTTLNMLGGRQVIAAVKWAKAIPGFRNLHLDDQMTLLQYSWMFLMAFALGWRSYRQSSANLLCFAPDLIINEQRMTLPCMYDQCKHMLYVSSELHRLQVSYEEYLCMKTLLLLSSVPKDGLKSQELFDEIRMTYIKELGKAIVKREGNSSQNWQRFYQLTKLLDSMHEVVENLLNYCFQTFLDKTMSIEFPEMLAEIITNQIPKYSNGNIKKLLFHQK

| Compound | Potency [1] | Potency [2] | Potency [3] | Potency [4] | Potency [5] | Potency [6] | Potency [7] | Potency [8] | Potency [9] | Potency [10] | Potency [11] | Potency [12] | Potency [13] | Potency [14] | Potency [15] | outcome [16] | Potency [17] | outcome [18] | Potency [19] | Potency [20] |
| --- | --- | --- | --- | --- | --- | --- | --- | --- | --- | --- | --- | --- | --- | --- | --- | --- | --- | --- | --- | --- |
| CCCCCCCCCCCCCCCCCCOP(=O)([O-])OC1CC[N+](C)(C)CC1 | inactive | inactive | inactive | inactive | inactive | inactive | inactive | inactive | inactive | inactive | inactive | inactive | inactive | inactive | inactive | inactive | inactive | inactive | inactive | inactive |
| CN[C@@H]1CCc2[nH]c3ccc(C(N)=O)cc3c2C1 | inactive | inactive | inactive | inactive | inactive | inactive | inactive | inactive | inactive | inactive | inactive | inactive | inactive | inactive | inactive | inactive | inactive | inactive | inactive | inactive |
| CC1CC(OC(=O)C(O)c2ccccc2)CC(C)(C)C1 (stereo not given) | inactive | inactive | inactive | inactive | inactive | 13.3 µM (active) | inactive | inactive | inactive | inactive | inactive | inactive | inactive | inactive | inactive | inactive | inactive | inactive | – | – |
| C=C1CC2C3CCC4=CC(=O)C=C[C@]4(C)[C@@]3(F)[C@@H](O)C[C@]2(C)[C@@]1(O)C(=O)COC(C)=O (stereo not given in full) | inactive | inactive | inactive | inactive | inactive | inactive | inactive | inactive | inactive | inactive | inactive | inactive | inactive | inactive | inactive | inactive | inactive | inactive | 0.0151 µM (active) | – |
| O=C(O)[C@H](CC(=O)N1C[C@H]2CCCC[C@H]2C1)Cc1ccccc1 | inactive | inactive | inactive | inactive | inactive | inactive | inactive | inactive | inactive | inactive | inactive | inactive | inactive | inactive | inactive | inactive | inactive | inactive | inactive | inactive |
| Cn1nnnc1SCC1=C(C(=O)O)N2C(=O)[C@@H](NC(=O)[C@H](OC=O)c3ccccc3)[C@H]2SC1 | inactive | inactive | inactive | inactive | inactive | inactive | inactive | inactive | inactive | inactive | inactive | inactive | inactive | inactive | inactive | inactive | inactive | inactive | – | – |

Reference: PubChem BioAssay (Tox21)
